Laboratory results reported in PubChem BioAssay (Tox21).
Records with an inconclusive call do not appear. Where a call stands in place of a potency, no number is given. Active and inactive are the calls of the source. Calls follow the shape of the dose curve; as a rule, active = well fitted cell-killing curve with a large enough effect in the repeat runs; inconclusive = weak or mixed curves, or effect the other way; inactive = flat fitted curve, though single readings scatter.

experiment: qHTS assay to identify small molecule agonists of the sonic hedgehog signaling (Shh) pathway - cell viability counter screen (AID 1259366); conditions: NIH/3T3 Gli1-Luc viability, CellTiter-Fluor, 24 h; series mostly up to 92.4 µM; also: nearly all actives have a fitted effect of over 50% in size
Excerpt: National Center for Advancing Translational Sciences [NCATS]
NIH Chemical Genomics Center [NCGC]
U.S. Environmental Protection Agency [EPA]
National Institutes of Environmental Health Sciences [NIEHS]
National Toxicology Program [NTP]
U.S. Food and Drug Administration [FDA]
The sonic hedgehog (Shh) pathway is essential for normal embryonic development. Dysregulation of the Shh pathway can cause severe developmental defects in organs. Therefore chemicals that interfere with the pathway are potential developmental toxicants. A cell line designated 3T3Gli1-Luc (DMB/OARSA/CFSAN/FDA, Laurel, MD), a NIH/3T3 derived clone containing stably integrated Gli1-Luc reporter is used to detect chemical interference of the Shh pathway, by changes in the expression of the firefly Luc gene under the control of the Gli1 transcriptional response element. This cell line was used to screen Tox21 libraries for identifying and prioritizing the potential developmental toxicants that interfere Shh pathway. The cytotoxicity of the compounds was tested in parallel by measuring the cell viability using CellTiter-Fluor assay system (Promega, Madison, WI) in the same wells.
Tox21 Assay Protocol Summary:
3T3 Gli1-Luc cells were dispensed at 2,000 per well in 5uL of culture medium into white solid bottom 1536-well plates (Greiner Bio-One, Monroe, NC) using a Multidrop Combi (Thermo Scientific, Waltham, MA) dispenser. The assay plates were incubated at 37 C and 5% CO2 for 4hr, and then 23nL of compounds dissolved in DMSO and positive control were transferred using a Pintool station (Wako, San Diego, CA). The assay plates were incubated at 37C and 5% CO2 for 24hr. For viability read, after 23hr of compound treatment, 1uL of CellTiter-Fluor reagent (Promega Corporation, Madison, WI) was added to each well of the assay plates using Flying Reagent Dispenser (FRD, Aurora Discovery, San Diego, CA) and incubated the assay plates at 37C for 1hr. The fluorescence signal was quantified using a ViewLux plate reader (Perkin Elmer, Shelton, CT).
Potency is read from the fitted curve at half-maximal effect.

SMILES	Potency	viability change, negative = cytotoxic
CS(=O)(=O)c1ccc([C@@H](C[C@H]2CCC(=O)C2)C(=O)Nc2cnccn2)cc1Cl	inactive	
CCC(CO)(CO)CO	inactive	
CC(C)COC(=O)c1ccc(O)cc1	inactive	
CCCCCCC(O)CCCCCCCCCCC(=O)OC (stereo not given)	inactive	
CCCCC(CC)COS(=O)(=O)O (stereo not given)	inactive	
CCOC(=O)c1ccc(NC(=O)CN2CCCCC2)cc1	inactive	
CCCCCCC(O)CCOC(C)=O (stereo not given)	inactive	
Nc1ccc(F)cc1	inactive	
O=[N+]([O-])C1(Br)COCOC1	43.3 µM (active)	
COc1ccc(-c2cc(=S)ss2)cc1	inactive	
Cc1ccc2c(c1[N+](=O)[O-])C(=O)c1ccccc1C2=O	inactive	
O=C(NS(=O)(=O)/C=C/c1ccccc1)c1ccc(F)cc1Cl	inactive	
C=CC(=O)O	inactive	
O=C(C(=O)c1ccco1)c1ccco1	inactive	
CCOC(=O)Oc1ccc(CCNC(=O)[C@H](CCSC)NC(C)=O)cc1OC(=O)OCC	inactive	
CCN(CC)C(=O)N1CCN(C)CC1	inactive	
Cc1ccc(Nc2c(F)cccc2Cl)c(CC(=O)O)c1	inactive	
Cc1c(C2(c3cc(Br)c(O)c(Br)c3C)OS(=O)(=O)c3ccccc32)cc(Br)c(O)c1Br	9.4 µM (active)	
COc1ccc(C(=O)NCc2ccc(OCCN(C)C)cc2)cc1OC	inactive	
COc1cc(NS(=O)(=O)c2ccc(N)cc2)nc(C)n1	inactive	

SMILES	Potency	viability change, negative = cytotoxic
O=c1[nH][nH]c(=O)c2cc([N+](=O)[O-])ccc12	inactive	
CC(=O)OCCC1CCCCC1	inactive	
O=C(O)c1cc(Cl)cc(Cl)c1O	inactive	
CCOc1ncc(F)c(=O)[nH]1	inactive	
CC1=CC[C@@H]2C[C@H]1C2(C)C		-0.75% [at 19 µM] (inactive)
CC(C)(C(=O)c1cccnc1)c1cccnc1	inactive	
CCCCCCOC(=O)CCCCC	inactive	
CCCCCCCCCCCC(=O)OCC(O)CO (stereo not given)	inactive	
Oc1cccc2[nH]ccc12	inactive	
COC1CCC=CO1 (stereo not given)	inactive	
CC1CCCC(=O)C1=O (stereo not given)	inactive	
O=c1[nH]c2cc(C(F)(F)F)c(N3CCOCC3)cc2n(CP(=O)(O)O)c1=O	inactive	
O=C(O)CCC(=O)c1ccc(-c2ccccc2)cc1	inactive	
Cc1c[nH]c2ccccc12	inactive	
CN(C)CC/C=C1\c2ccccc2Sc2ccc(Cl)cc21	26.6 µM (active)	
Cc1oc(=O)oc1COC(=O)[C@@H]1N2C(=O)[C@@H](NC(=O)[C@H](N)c3ccccc3)[C@H]2SC1(C)C	inactive	
CCNc1nc(N)nc(Cl)n1	inactive	
O=C(c1ccccc1)C1CCC1	inactive	
CO[C@@H]1[C@@H](OC)[C@H](C)[C@@](O)(CC(=O)O)O[C@H]1[C@H](C)[C@H]1O[C@@]2(CC[C@@](C)([C@H]3CC[C@@](C)([C@@H]4O[C@@H]([C@H]5O[C@](C)(O)[C@H](C)C[C@@H]5C)C[C@@H]4OC4C[C@H](OC)[C@@H](OC)[C@H](C)O4)O3)O2)C[C@H](O)[C@H]1C (stereo not given in full)	4.22 µM (active)	
CNC1CCCN(c2c(F)cc3c(=O)c(C(=O)O)cn(C4CC4)c3c2OC)C1 (stereo not given)	inactive	
